{"source": "PubChem BioAssay (NCI)", "note": "The panel holds about 83,000 compounds, 20% with a hit somewhere; the sample as a whole holds those more often.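 For each line, cells grew in 96-well plates with the test compound present at a single concentration for 48 hours.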 The source made the active and inactive calls. The calls were made as follows: active = growth percent below 10; inactive = the rest."}
{"tested_on": "SK-MEL-2 melanoma", "test": "NCI-60 one-dose screen, 48 h (100 = growth as untreated, 0 = no growth, -100 = all killed)", "settings": "10 µM unless noted"}
{"smiles": "N=C(N)c1ccc(-c2ccc(-c3cccs3)s2)cc1F", "growth": "-80.2% (active)"}
{"smiles": "COc1ccc2nc(-c3ccc(-c4noc(-c5ccc(Cl)cc5)n4)cc3)[nH]c2c1", "growth": "100% (inactive)"}
{"smiles": "Cc1cccc2nc3ccccc3c(Nc3ccc(NS(C)(=O)=O)cc3)c12", "growth": "112% (inactive)"}
{"smiles": "CC(C)CCSc1nc(Nc2ccccc2)c(C#N)c(-c2ccc(F)cc2)n1", "growth": "90.6% (inactive)"}
{"smiles": "COc1cc(OC)cc(-c2ccc(-c3ccc(C(=N)N)s3)s2)c1", "growth": "-85.4% (active)"}
{"smiles": "COc1ccc(-c2ccc(-c3ccc(C(=N)N)s3)s2)cc1", "growth": "-78.4% (active)"}
{"smiles": "C#CCO[C@H]1CC[C@H](OCC#C)[C@@H]2[C@H]1[C@H]1C[C@@H]3[C@@]4(C)CCC[C@@](C)(C(=O)OC)[C@@H]4CC[C@@]23C=C1C(C)C", "growth": "85% (inactive)"}
{"smiles": "COC(=O)[C@H](Cc1cn(C)cn1)NC(=O)[C@H](CC(C)C)NC(=O)Nc1cc(C(F)(F)F)cc(C(F)(F)F)c1", "growth": "-95.4% [100 µM] (active)"}
{"smiles": "O=C1CCCN1C1CCN2CCCc3cccc1c32", "note": "(stereo unspecified)", "growth": "102% (inactive)"}
{"smiles": "O=C(CCCN1CCC(O)(c2ccc(Br)cc2)CC1)c1ccc(F)cc1", "growth": "100% (inactive)"}
{"smiles": "COc1ccc(/C=N/NC(N)=S)c(OC)n1", "growth": "94% (inactive)"}
{"smiles": "CCN1C(=O)N(CC)C2C1N=C(SC)N2/N=C/C=C/c1ccccc1OC", "note": "(stereo unspecified)", "growth": "26.5% (inactive)"}
{"smiles": "C/C(=N\\Nc1ccc([N+](=O)[O-])cn1)c1ccc(N)cc1", "growth": "100% (inactive)"}
{"smiles": "N/C(=N\\O)c1ncc(-c2ccc(C(F)(F)F)cc2)c(NC2CCCCCC2)n1", "growth": "-90.6% [100 µM] (active)"}
{"smiles": "O=[N+]([O-])c1ccc(Sc2nc(Cl)nc(NC3CCCC3)n2)cc1", "growth": "-91.7% [100 µM] (active)"}
{"smiles": "Cc1cc2nc(CN)[nH]c2cc1C", "growth": "110% (inactive)"}
{"smiles": "ClC1=NC(Cl)C(Cl)=N/C1=N\\c1ncn[nH]1", "note": "(stereo unspecified)", "growth": "-5.62% (active)"}
{"smiles": "COc1ccc(CNc2c3ccccc3nc3ccccc23)cc1F", "growth": "45.1% (inactive)"}
{"smiles": "CCOC(=O)C1C(=O)C=C(c2ccccc2)CC1c1sc(N(C)Cc2ccccc2)nc1Cl", "note": "(stereo unspecified)", "growth": "84.4% (inactive)"}
{"smiles": "CCOC(=O)c1cc(C(=O)OCC)c(C)nc1C", "growth": "124% (inactive)"}
{"smiles": "O=C1OCC2=C1C(c1ccccc1)c1cc3c(cc1N2CCO)CCC3", "note": "(stereo unspecified)", "growth": "17.1% (inactive)"}
{"smiles": "O=C(CC(=O)c1ccccc1F)Nc1ccc([N+](=O)[O-])cc1", "growth": "84% (inactive)"}
{"smiles": "Cc1cc(Nc2c3ccccc3nc3ccccc23)ccc1NS(C)(=O)=O", "growth": "40.7% (inactive)"}
{"smiles": "COC(=O)CSc1ccc(Cl)cc1", "growth": "104% (inactive)"}
{"tested_on": "EKVX NSCLC", "test": "NCI-60 one-dose screen, 48 h (100 = growth as untreated, 0 = no growth, -100 = all killed)", "settings": "10 µM unless noted"}
{"smiles": "O=C(Nc1cccc(C2=NCCN2)c1)c1ccc(N=Nc2ccc(C(=O)Nc3cccc(C4=NCCN4)c3)cc2)cc1", "growth": "62.6% (inactive)"}
{"smiles": "COc1ccc(-c2cc(-c3cc4ccccc4oc3=O)n(-c3ccccc3)n2)cc1", "growth": "67.5% (inactive)"}
{"smiles": "CC(C)N(C(=S)SSC(=S)N(C(C)C)C(C)C)C(C)C", "growth": "110% (inactive)"}
{"smiles": "CCOC(OCC)c1cnc2nc(NC(C)=O)[nH]c(=O)c2n1", "growth": "109% (inactive)"}
{"smiles": "COc1ccc(/C=C/c2nc(NCCCN(C)C)c3ccccc3n2)cc1", "growth": "64.3% (inactive)"}
{"smiles": "CCCCCCCCN=C(NCCCCCCCC)SCc1cccc2ccccc12", "growth": "-66.4% (active)"}
{"smiles": "COc1ccc2nc(-c3ccc(-c4noc(-c5ccc(Cl)cc5)n4)cc3)[nH]c2c1", "growth": "91.2% (inactive)"}
{"smiles": "CC(C)CCSc1nc(Nc2ccccc2)c(C#N)c(-c2ccc(F)cc2)n1", "growth": "65.1% (inactive)"}
{"smiles": "C#CCO[C@H]1CC[C@H](OCC#C)[C@@H]2[C@H]1[C@H]1C[C@@H]3[C@@]4(C)CCC[C@@](C)(C(=O)OC)[C@@H]4CC[C@@]23C=C1C(C)C", "growth": "74.4% (inactive)"}
{"smiles": "O=C1CCCN1C1CCN2CCCc3cccc1c32", "note": "(stereo unspecified)", "growth": "102% (inactive)"}
{"smiles": "O=C(CCCN1CCC(O)(c2ccc(Br)cc2)CC1)c1ccc(F)cc1", "growth": "91% (inactive)"}
{"smiles": "CCN1C(=O)N(CC)C2C1N=C(SC)N2/N=C/C=C/c1ccccc1OC", "note": "(stereo unspecified)", "growth": "23.4% (inactive)"}
{"smiles": "C/C(=N\\Nc1ccc([N+](=O)[O-])cn1)c1ccc(N)cc1", "growth": "109% (inactive)"}
{"smiles": "COc1ccc(CNc2c3ccccc3nc3ccccc23)cc1F", "growth": "26.1% (inactive)"}
{"smiles": "CCOC(=O)C1C(=O)C=C(c2ccccc2)CC1c1sc(N(C)Cc2ccccc2)nc1Cl", "note": "(stereo unspecified)", "growth": "87.9% (inactive)"}
{"smiles": "CCOC(=O)c1cc(C(=O)OCC)c(C)nc1C", "growth": "102% (inactive)"}
{"smiles": "O=C1OCC2=C1C(c1ccccc1)c1cc3c(cc1N2CCO)CCC3", "note": "(stereo unspecified)", "growth": "22.7% (inactive)"}
{"smiles": "COC(=O)CSc1ccc(Cl)cc1", "growth": "101% (inactive)"}
{"tested_on": "SN12C renal", "test": "NCI-60 one-dose screen, 48 h (100 = growth as untreated, 0 = no growth, -100 = all killed)", "settings": "10 µM unless noted"}
{"smiles": "CCS(=O)(=O)Nc1cccc(Nc2c3cccc(C)c3nc3c(C)cccc23)c1OC", "growth": "12.5% (inactive)"}
{"smiles": "Cc1nn(-c2ccccc2)c2nc3c(nc12)C1=NCCN1C(c1ccc(Cl)cc1)N3", "note": "(stereo unspecified)", "growth": "89.5% (inactive)"}
{"smiles": "O=C(Nc1cccc(C2=NCCN2)c1)c1ccc(N=Nc2ccc(C(=O)Nc3cccc(C4=NCCN4)c3)cc2)cc1", "growth": "49.9% (inactive)"}
{"smiles": "COC(=O)[C@@H](Cc1c[nH]c2ccccc12)NC(=O)/C=C/c1ccccc1", "growth": "50.7% (inactive)"}
{"smiles": "CCOC(=O)C(CCCCC(NC(C)=O)(C(=O)OCC)C(=O)OCC)(NC(C)=O)C(=O)OCC", "growth": "101% (inactive)"}
{"smiles": "COc1ccc(-c2cc(-c3cc4ccccc4oc3=O)n(-c3ccccc3)n2)cc1", "growth": "67% (inactive)"}
{"smiles": "CC(C)N(C(=S)SSC(=S)N(C(C)C)C(C)C)C(C)C", "growth": "101% (inactive)"}
{"smiles": "CCOC(OCC)c1cnc2nc(NC(C)=O)[nH]c(=O)c2n1", "growth": "101% (inactive)"}
{"smiles": "CC(C)(C)c1cc(C[P+](c2ccccc2)(c2ccccc2)c2ccccc2)cc(C(C)(C)C)c1O", "growth": "12.2% (inactive)"}
{"smiles": "N#Cc1ccc(-c2ccc(-c3cccs3)o2)cc1F", "growth": "89.1% (inactive)"}
{"smiles": "CCN(C(=O)CCl)C(C)(C)C(SSSC(c1ccc(Cl)cc1)C(C)(C)N(CC)C(=O)CCl)c1ccc(Cl)cc1", "note": "(stereo unspecified)", "growth": "88.3% (inactive)"}
{"smiles": "N=C(N)c1ccc(-c2ccc(-c3ccco3)o2)cc1F", "growth": "39.8% (inactive)"}
{"smiles": "COc1ccc(/C=C/c2nc(NCCCN(C)C)c3ccccc3n2)cc1", "growth": "86.7% (inactive)"}
{"smiles": "COc1cc2c(cc1OC)-c1cc(OC)c(OC)cc1C(CN(C)C)C2", "note": "(stereo unspecified)", "growth": "43.7% [100 µM] (inactive)"}
{"smiles": "CCCCCCCCN=C(NCCCCCCCC)SCc1cccc2ccccc12", "growth": "-88.1% (active)"}
{"smiles": "N=C(N)c1ccc(-c2ccc(-c3cccs3)s2)cc1F", "growth": "-65.3% (active)"}
{"smiles": "COc1ccc2nc(-c3ccc(-c4noc(-c5ccc(Cl)cc5)n4)cc3)[nH]c2c1", "growth": "77.7% (inactive)"}
{"smiles": "Cc1cccc2nc3ccccc3c(Nc3ccc(NS(C)(=O)=O)cc3)c12", "growth": "38.9% (inactive)"}
{"smiles": "CC(C)CCSc1nc(Nc2ccccc2)c(C#N)c(-c2ccc(F)cc2)n1", "growth": "38.9% (inactive)"}
{"smiles": "COc1cc(OC)cc(-c2ccc(-c3ccc(C(=N)N)s3)s2)c1", "growth": "-69.5% (active)"}
{"smiles": "COc1ccc(-c2ccc(-c3ccc(C(=N)N)s3)s2)cc1", "growth": "-51.8% (active)"}
{"smiles": "C#CCO[C@H]1CC[C@H](OCC#C)[C@@H]2[C@H]1[C@H]1C[C@@H]3[C@@]4(C)CCC[C@@](C)(C(=O)OC)[C@@H]4CC[C@@]23C=C1C(C)C", "growth": "86.3% (inactive)"}
{"smiles": "COC(=O)[C@H](Cc1cn(C)cn1)NC(=O)[C@H](CC(C)C)NC(=O)Nc1cc(C(F)(F)F)cc(C(F)(F)F)c1", "growth": "-92.8% [100 µM] (active)"}
{"smiles": "O=C1CCCN1C1CCN2CCCc3cccc1c32", "note": "(stereo unspecified)", "growth": "104% (inactive)"}
{"smiles": "O=C(CCCN1CCC(O)(c2ccc(Br)cc2)CC1)c1ccc(F)cc1", "growth": "72.8% (inactive)"}
{"smiles": "COc1ccc(/C=N/NC(N)=S)c(OC)n1", "growth": "98.5% (inactive)"}
{"smiles": "CCN1C(=O)N(CC)C2C1N=C(SC)N2/N=C/C=C/c1ccccc1OC", "note": "(stereo unspecified)", "growth": "26.5% (inactive)"}
{"smiles": "C/C(=N\\Nc1ccc([N+](=O)[O-])cn1)c1ccc(N)cc1", "growth": "94.8% (inactive)"}
{"smiles": "N/C(=N\\O)c1ncc(-c2ccc(C(F)(F)F)cc2)c(NC2CCCCCC2)n1", "growth": "-91.3% [100 µM] (active)"}
{"smiles": "O=[N+]([O-])c1ccc(Sc2nc(Cl)nc(NC3CCCC3)n2)cc1", "growth": "-88.9% [100 µM] (active)"}
{"smiles": "Cc1cc2nc(CN)[nH]c2cc1C", "growth": "111% (inactive)"}
{"smiles": "ClC1=NC(Cl)C(Cl)=N/C1=N\\c1ncn[nH]1", "note": "(stereo unspecified)", "growth": "26.3% (inactive)"}
{"smiles": "COc1ccc(CNc2c3ccccc3nc3ccccc23)cc1F", "growth": "25.9% (inactive)"}
{"smiles": "CCOC(=O)C1C(=O)C=C(c2ccccc2)CC1c1sc(N(C)Cc2ccccc2)nc1Cl", "note": "(stereo unspecified)", "growth": "94.3% (inactive)"}
{"smiles": "CCOC(=O)c1cc(C(=O)OCC)c(C)nc1C", "growth": "105% (inactive)"}
{"smiles": "O=C1OCC2=C1C(c1ccccc1)c1cc3c(cc1N2CCO)CCC3", "note": "(stereo unspecified)", "growth": "23.2% (inactive)"}
{"smiles": "O=C(CC(=O)c1ccccc1F)Nc1ccc([N+](=O)[O-])cc1", "growth": "85.3% (inactive)"}
{"smiles": "Cc1cc(Nc2c3ccccc3nc3ccccc23)ccc1NS(C)(=O)=O", "growth": "39.6% (inactive)"}
{"smiles": "COC(=O)CSc1ccc(Cl)cc1", "growth": "121% (inactive)"}
